Test results: PubChem BioAssay (NCATS)
Inconclusive results are not listed. Where a call stands in place of a potency, no number is given. Values without a mark were called inactive. Calls of active or inactive are those of the source. Calls come from the whole dose curve; as a rule, active = well fitted curve in the direction sought with a large enough effect; inconclusive = small, poorly fitted or top-dose-only effect, or another doubt; inactive = no such curve, though single readings can be large; an effect the other way counts as inactive or inconclusive.

Columns and labels:
[1] = target: Metallo-beta-lactamase type 2 (Klebsiella pneumoniae) (UniProt C7C422); assay: qHTS to identify inhibitors of the New Delhi Metallo-beta-lactamase (NDM): assay validation screen against the NCATS LOPAC Collection (AID 1794843); note: potency is the fitted concentration of half-maximal effect
Chain of Metallo-beta-lactamase type 2 (Klebsiella pneumoniae) (C7C422 whole entry, looked up): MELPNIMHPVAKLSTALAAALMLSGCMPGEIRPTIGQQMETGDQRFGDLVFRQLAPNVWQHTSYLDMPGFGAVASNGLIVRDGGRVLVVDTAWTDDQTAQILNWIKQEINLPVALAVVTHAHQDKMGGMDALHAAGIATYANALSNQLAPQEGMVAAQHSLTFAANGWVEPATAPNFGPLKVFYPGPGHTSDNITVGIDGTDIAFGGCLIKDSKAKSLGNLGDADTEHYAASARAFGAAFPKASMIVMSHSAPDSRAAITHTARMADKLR
Outline: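 Enzyme 2 nM final, 50 mM HEPES pH 7.0, 1 uM ZnSO4, 0.01% Tween20; cpds in DMSO, preincub w/ enzyme; + nitrocefin (50 uM stock); A485 at plateau; no-enzyme column as blank.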

[2] = target: Glutathione peroxidase 1 (Homo sapiens) (UniProt P07203); assay: Primary qHTS Assay for Inhibitors of Recombinant Selenoprotein Glutathione Peroxidase 1 (GPX1) (AID 1845191); note: nearly all actives have a fitted effect of over 65% in size
Chain of Glutathione peroxidase 1 (Homo sapiens) (P07203 whole entry, looked up): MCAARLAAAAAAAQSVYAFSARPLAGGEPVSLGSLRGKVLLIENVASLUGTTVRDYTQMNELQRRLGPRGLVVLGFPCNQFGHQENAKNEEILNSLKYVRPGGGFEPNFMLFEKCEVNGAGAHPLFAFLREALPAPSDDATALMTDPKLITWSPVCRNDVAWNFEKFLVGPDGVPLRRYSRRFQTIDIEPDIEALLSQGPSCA
Outline: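 GR-coupled assay: compounds preincubated 30 min at room temperature with GPX1, then reaction started with CHP; final 10 nM GPX1, 1 mM GSH, 0.5 mM CHP, 0.5 mM NADPH, 100 nM GR, 0.01% BSA, pH 7.5 Tris buffer. NADPH fluorescence (340/450 nm) read at 0 and 15 min.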

[3] = qHTS profiling for inhibitors of Plasmodium falciparum proliferation (AID 504749); note: nearly all actives have a fitted effect of over 60% in size; note: potency is the fitted concentration of half-maximal effect; settings: P. falciparum in erythrocytes, SYBR Green DNA, 72 h
Outline: (§1)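 Readout was DNA-dye fluorescence from lysed cultures, ex 485/em 535 nm. Parasitized red cells had grown 72 h with compound; data scaled between 0.29 uM artemisinin and DMSO wells and corrected using vehicle-only plates.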

3D7 = assay: as above; settings: P. falciparum in erythrocytes, SYBR Green DNA, 72 h; series mostly up to 28.7 µM
Outline: as §1

7G8 = assay: as above; settings: P. falciparum in erythrocytes, SYBR Green DNA, 72 h; series mostly up to 28.7 µM
Outline: as §1

ATS189 = assay: as above; settings: P. falciparum in erythrocytes, SYBR Green DNA, 72 h; series mostly up to 28.7 µM
Outline: as §1

C2A = assay: as above; settings: P. falciparum in erythrocytes, SYBR Green DNA, 72 h; series mostly up to 28.7 µM
Outline: as §1

AS120 = assay: as above; settings: P. falciparum in erythrocytes, SYBR Green DNA, 72 h; series mostly up to 28.7 µM
Outline: as §1

[4] = target: Phospholipid hydroperoxide glutathione peroxidase GPX4 (Homo sapiens) (UniProt P36969); assay: Primary qHTS Assay for Inhibitors of Recombinant Selenoprotein Glutathione Peroxidase 4 (GPX4) (AID 1845192); settings: outcome: dose series up to 50 µM unless noted; note: nearly all actives have a fitted effect of over 65% in size
Chain of Phospholipid hydroperoxide glutathione peroxidase GPX4 (Homo sapiens) (P36969 whole entry, looked up): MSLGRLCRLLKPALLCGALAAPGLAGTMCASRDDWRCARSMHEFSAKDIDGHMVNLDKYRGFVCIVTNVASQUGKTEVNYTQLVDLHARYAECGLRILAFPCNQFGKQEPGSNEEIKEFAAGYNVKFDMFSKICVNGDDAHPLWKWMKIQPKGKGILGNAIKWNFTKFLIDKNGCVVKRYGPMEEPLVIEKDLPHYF
Outline: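 GR-coupled assay: recombinant GPX4 preincubated 30 min with compound at room temperature; final 200 nM GPX4, 1 mM GSH, 0.5 mM cumene hydroperoxide, 0.5 mM NADPH, 100 nM GR, 0.01% BSA, pH 7.5 Tris. NADPH fluorescence (340/450 nm) read at 0 and 15 min.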

AA1029 = assay: qHTS profiling for inhibitors of Plasmodium falciparum proliferation (AID 504749); note: nearly all actives have a fitted effect of over 60% in size; note: potency is the fitted concentration of half-maximal effect; settings: P. falciparum in erythrocytes, SYBR Green DNA, 72 h; series mostly up to 28.7 µM
Outline: as §1

ATS95 = assay: as above; settings: P. falciparum in erythrocytes, SYBR Green DNA, 72 h; series mostly up to 28.7 µM
Outline: as §1

[5] = at 28.7 µM (top of the series), parasite line A
[6] = at 12.8 µM (top of the series), parasite line A
[7] = at 28.7 µM (top of the series), parasite line B

## CN(C)C/C=C(/c1ccc(Br)cc1)c1cccnc1
[1]
  Potency: inactive
[2]
  Potency: inactive
[3]; [5]
  activity, negative = inhibition: -2.53%
3D7
  Potency: inactive
7G8
  Potency: 8.91 µM (active)
ATS189
  Potency: inactive
C2A
  Potency: inactive

## Fc1ccc(C(c2ccc(F)cc2)N2CCN(C/C=C/c3ccccc3)CC2)cc1
[1]
  Potency: inactive
[2]
  Potency: inactive
7G8
  Potency: 4.47 µM (active)
AS120
  Potency: 10 µM (active)

## CC(C)(C)NCC(O)c1cc(O)cc(O)c1 (stereo unspecified)
[1]
  Potency: inactive
[4]
  outcome: inactive

## CCCCNc1ccc(C(=O)OCCN(C)C)cc1
[1]
  Potency: inactive
[2]
  Potency: inactive
[4]
  outcome: inactive
[3]; [6]
  activity, negative = inhibition: 20%
3D7
  Potency: inactive
7G8
  Potency: inactive
AA1029
  Potency: inactive
AS120
  Potency: inactive
ATS95
  Potency: inactive
C2A
  Potency: inactive

## c1cnc(N2CCN(Cc3ccc4c(c3)OCO4)CC2)nc1
[1]
  Potency: inactive
[3]; [5]
  activity, negative = inhibition: 13.8%
[3]; [7]
  activity, negative = inhibition: 17.3%
3D7
  Potency: inactive
7G8
  Potency: inactive
AA1029
  Potency: inactive
AS120
  Potency: inactive
ATS189
  Potency: inactive
ATS95
  Potency: inactive
C2A
  Potency: inactive

## CC(=O)OCC1=C(C(=O)O)N2C(=O)[C@@H](NC(=O)Cc3cccs3)[C@H]2SC1
[1]
  Potency: inactive
[4]
  outcome: inactive
[3]; [5]
  activity, negative = inhibition: 5.33%
[3]; [7]
  activity, negative = inhibition: 13.1%
3D7
  Potency: inactive
7G8
  Potency: inactive
AA1029
  Potency: inactive
AS120
  Potency: inactive
ATS189
  Potency: inactive
ATS95
  Potency: inactive
C2A
  Potency: inactive

## NC(=Nc1ccccc1)Nc1ccccc1
[2]
  Potency: inactive
[4]
  outcome: inactive
[3]; [5]
  activity, negative = inhibition: -14.1%
[3]; [7]
  activity, negative = inhibition: -13.7%
3D7
  Potency: inactive
AA1029
  Potency: inactive
AS120
  Potency: inactive
ATS189
  Potency: inactive
ATS95
  Potency: inactive
C2A
  Potency: inactive

## O=C(CCCN1CCC(O)(c2cccc(C(F)(F)F)c2)CC1)c1ccc(F)cc1
[1]
  Potency: inactive
[3]; parasite line A
  Potency: 8.91 µM (active)
[3]; parasite line B
  Potency: 8.91 µM (active)
7G8
  Potency: 3.98 µM (active)
AA1029
  Potency: 7.08 µM (active)
AS120
  Potency: 7.94 µM (active)
ATS189
  Potency: 8.91 µM (active)
ATS95
  Potency: 10 µM (active)
C2A
  Potency: 11.2 µM (active)

## Cc1nnc(SCC2=C(C(=O)O)N3C(=O)[C@@H](NC(=O)Cn4cnnn4)[C@H]3SC2)s1
[1]
  Potency: inactive
[3]; [5]
  activity, negative = inhibition: 11.1%
[3]; [7]
  activity, negative = inhibition: 2.94%
3D7
  Potency: inactive
7G8
  Potency: inactive
AA1029
  Potency: inactive
AS120
  Potency: inactive
ATS189
  Potency: inactive
ATS95
  Potency: inactive
C2A
  Potency: inactive

## Cc1nc2ccccn2c(=O)c1CCN1CCC(C(=O)c2ccc(F)cc2)CC1
[1]
  Potency: inactive
[3]; [5]
  activity, negative = inhibition: -18.1%
[3]; [7]
  activity, negative = inhibition: 11.2%
3D7
  Potency: inactive
7G8
  Potency: 14.1 µM (active)
AS120
  Potency: inactive

## CN(C)CCOC(=O)COc1ccc(Cl)cc1
[1]
  Potency: inactive
[4]
  outcome: inactive
[3]; [6]
  activity, negative = inhibition: 18.7%
[3]; at 12.8 µM (top of the series), parasite line B
  activity, negative = inhibition: -4.94%
7G8
  Potency: inactive
AA1029
  Potency: inactive
AS120
  Potency: inactive
ATS189
  Potency: inactive
ATS95
  Potency: inactive
C2A
  Potency: inactive

## O=C(O)CN(CCN(CC(=O)O)CC(=O)O)CCN(CC(=O)O)CC(=O)O
[1]
  Potency: 2.82 µM (active)
[3]; [5]
  activity, negative = inhibition: 7.8%
[3]; [7]
  activity, negative = inhibition: -1.15%
3D7
  Potency: inactive
7G8
  Potency: inactive
AA1029
  Potency: inactive
AS120
  Potency: inactive
ATS189
  Potency: inactive
ATS95
  Potency: inactive
C2A
  Potency: inactive

## Brc1c(NC2=NCCN2)ccc2nccnc12
[1]
  Potency: inactive
[4]
  outcome: inactive
[3]; [5]
  activity, negative = inhibition: 0%
[3]; [7]
  activity, negative = inhibition: 3.95%
7G8
  Potency: 11.2 µM (active)
AA1029
  Potency: inactive
AS120
  Potency: inactive
ATS95
  Potency: inactive
C2A
  Potency: inactive

## C[N+](C)(C)CCOC(=O)CCC(=O)OCC[N+](C)(C)C
[1]
  Potency: inactive
[4]
  outcome: inactive
[3]; [5]
  activity, negative = inhibition: 1.72%
[3]; [7]
  activity, negative = inhibition: 1.32%
3D7
  Potency: inactive
7G8
  Potency: inactive
AA1029
  Potency: inactive
AS120
  Potency: inactive
ATS189
  Potency: inactive
ATS95
  Potency: inactive
C2A
  Potency: inactive

## CCN(Cc1ccncc1)C(=O)C(CO)c1ccccc1 (stereo unspecified)
[1]
  Potency: inactive
[4]
  outcome: inactive
[3]; [5]
  activity, negative = inhibition: 3.05%
[3]; [7]
  activity, negative = inhibition: -7.78%
3D7
  Potency: inactive
7G8
  Potency: inactive
AA1029
  Potency: inactive
AS120
  Potency: inactive
ATS189
  Potency: inactive
ATS95
  Potency: inactive
C2A
  Potency: inactive

## O=c1[nH]c(=O)n([C@H]2C[C@H](O)[C@@H](CO)O2)cc1Br
[1]
  Potency: inactive
[3]; [5]
  activity, negative = inhibition: -7.76%
[3]; [7]
  activity, negative = inhibition: -6.27%
3D7
  Potency: inactive
7G8
  Potency: inactive
AA1029
  Potency: inactive
AS120
  Potency: inactive
ATS189
  Potency: inactive
ATS95
  Potency: inactive
C2A
  Potency: inactive

## CCn1ccnc1CC1COc2ccccc2O1 (stereo unspecified)
[1]
  Potency: inactive
[4]
  outcome: inactive
[3]; [5]
  activity, negative = inhibition: 10.6%
[3]; [7]
  activity, negative = inhibition: 1.07%
3D7
  Potency: inactive
7G8
  Potency: inactive
AA1029
  Potency: inactive
AS120
  Potency: inactive
ATS189
  Potency: inactive
ATS95
  Potency: inactive
C2A
  Potency: inactive
